Screens deposited in PubChem BioAssay by National Center for Advancing Translational Sciences (NCATS).
Compounds with a hit are over-represented: about 5.4% of the library has one in this group of screens.
IMPase Li inh: IMPase inhibition in cells with lithium potentiation; AID 1457; Potency, µM (doses to about 59.4 µM), without a hit: top-dose activity, negative = IMPase inhibition, hits mostly inhibitors; 210,000 tested, 0.35% active; CHO-M1 cells, IP1 TR-FRET (IP-One), carbachol + lithium;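 note: IP1 builds up when IMPase is blocked and the TR-FRET signal falls; potency is the fitted concentration of half-maximal effect; plate controls were basal vehicle for no effect and high inhibitor control for full effect; nearly all actives have a fitted effect of over 50% in size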
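IP1 accumulation measured by competitive TR-FRET in lysed CHO-M1 cells after 30 min compound exposure at 37C, with a small lithium addition to potentiate weak responses. Hill-equation AC50 from ratio and donor-channel data.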
12-hLO inh: 12-hLO (ALOX12) enzyme inhibition; purified 12-hLO, xylenol orange hydroperoxide absorbance; Potency, µM (series often up to 57.1 µM), for the others: at the top dose activity change, negative = inhibition, hits mostly inhibitors; 150,000 tested, 0.12% active; AID 1452; note: potency is the fitted concentration of half-maximal effect; nearly all actives have a fitted effect of over 55% in size
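150 nM 12hLO, 25 mM Hepes pH 7.0 + 0.01% Triton X-100; cpd preinc 15 min RT; 40 uM arachidonic acid, 30 min RT; Fe-XO 30 min; A573/A405 ratio as read-out.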
PNC assembly inh: blocks assembly of the perinucleolar compartment; PC3M PTB-GFP, PNC prevalence imaging, 16 h; hits give low values; activity change (PNC), negative = inhibition, % at 10 µM; 140,000 tested, 3.1% active; AID 2417;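 active = readout at or below -70, meaning at least 70% loss of cells showing the perinucleolar compartment, a nuclear body marking cancer cells; inconclusive = readout between -30 and a set limit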;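 note: plate controls were DMSO wells for no effect and camptothecin positive control wells for full effect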
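PC3M cells stably expressing PTB-GFP, 750–1000 cells/well, treated 16 h at 37 °C with compound (23 nl of library stock), in duplicate. After paraformaldehyde fixation and Hoechst stain, imaged at 20x; PNC prevalence scored by image analysis.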
IMPase inh: cell-permeable inhibitors of inositol monophosphatase (IMPase); P97697; 120,000 tested, under 10 active; inhibition (IP1 accumulation), % at 46.1 µM; CHO-M1 cells, IP1 accumulation, HTRF TR-FRET ratio; active = well fitted curve in the direction sought with a large enough effect in the signal ratio, not every such curve was filed as active; inconclusive = small, poorly fitted or top-dose-only effect, or a change in a side signal; inactive = no such curve, though single readings can be large or run the other way; the % refers to the signal ratio;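 note: cells stimulated with carbachol in lithium chloride buffer; plate controls were DMSO basal wells for no effect and reference inhibitor wells for full effect; higher means more IMPase inhibition seen as more IP1 and lower FRET ratio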
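The IP-One HTRF competitive assay in carbachol-stimulated CHO-M1 cells quantifies cellular IP1. Compounds spanned up to 46 uM final, and activity is expressed as AC50 from concentration-response fits of the ratio and donor data.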
HPGD block: inhibitors of human 15-hydroxyprostaglandin dehydrogenase (HPGD); AID 894; P15428; purified HPGD, NADH fluorescence kinetic, PGE2 substrate; 150,000 tested, 4.3% active; Potency, µM, for inactives: at the top dose activity change, negative = inhibition, hits mostly inhibitors; active = well fitted inhibition curve with a large enough effect, not every such curve was filed as active; inconclusive = small, poorly fitted or top-dose-only effect, or another doubt; inactive = no such curve, though single readings can be large or run the other way; note: potency is the fitted concentration of half-maximal effect
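20 nM HPGD preincubated 15 min at room temperature with compound in 50 mM Tris-HCl pH 8, 0.01% Tween 20. Started with 1 mM NAD+ and 30 uM prostaglandin E2; NADH fluorescence (360/450 nm) read 5 times over 30-s intervals, last minus first.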
15-hLO-2 inh: blocks human 15-lipoxygenase 2 activity. 110,000 tested, 0.56% active. AID 881. purified 15hLO-2, xylenol orange hydroperoxide absorbance. Potency, µM (titrated, usually from 57.1 µM), inactives show at the top dose activity change, negative = inhibition, most hits filed as inhibitors; note: potency is the fitted concentration of half-maximal effect; nearly all actives have a fitted effect of over 60% in size
Target sequence (O15296 whole entry, looked up): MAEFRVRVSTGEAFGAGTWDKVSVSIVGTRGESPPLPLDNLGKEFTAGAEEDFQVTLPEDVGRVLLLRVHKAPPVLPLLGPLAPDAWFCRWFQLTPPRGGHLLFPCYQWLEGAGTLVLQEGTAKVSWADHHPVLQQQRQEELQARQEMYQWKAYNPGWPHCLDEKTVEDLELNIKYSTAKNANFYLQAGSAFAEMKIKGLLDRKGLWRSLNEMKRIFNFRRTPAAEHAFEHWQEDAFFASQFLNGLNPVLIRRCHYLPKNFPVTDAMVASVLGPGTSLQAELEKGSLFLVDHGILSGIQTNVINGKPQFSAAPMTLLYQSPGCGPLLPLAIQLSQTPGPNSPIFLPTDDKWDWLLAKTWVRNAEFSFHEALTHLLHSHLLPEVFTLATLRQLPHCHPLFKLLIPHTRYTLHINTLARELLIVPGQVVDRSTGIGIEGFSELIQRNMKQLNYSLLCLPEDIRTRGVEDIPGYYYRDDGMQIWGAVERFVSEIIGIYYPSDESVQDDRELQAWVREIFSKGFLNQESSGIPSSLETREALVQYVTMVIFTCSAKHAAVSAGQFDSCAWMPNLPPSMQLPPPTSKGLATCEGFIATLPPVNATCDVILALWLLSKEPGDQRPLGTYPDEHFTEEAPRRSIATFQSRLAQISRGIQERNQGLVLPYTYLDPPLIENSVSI
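Read-out: hydroperoxide product oxidises ferrous iron, measured as xylenol orange complex via the 573-to-405 nm absorbance ratio after 30 min. Reaction: 50 nM enzyme, 15 min compound preincubation, 45 uM arachidonic acid, 90 min RT, Hepes pH 7.5 with Triton X-100.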
* marks the source's active call; other numbers are inactive results; ? = inconclusive; nt = no result shown; [ ] = remark or other dose. Unless noted, calls come from the whole dose curve; as a rule, active = well fitted curve in the direction sought with a large enough effect; inconclusive = small, poorly fitted or top-dose-only effect, or another doubt; inactive = no such curve, though single readings can be large; an effect the other way counts as inactive or inconclusive. Unless noted, % is set by controls: 0 for no effect and ±100 for the full control effect.

SMILES	IMPase Li inh	12-hLO inh	PNC assembly inh	IMPase inh	HPGD block	15-hLO-2 inh
c1ccc(CCc2nn3c(C4COc5ccccc5O4)nnc3s2)cc1 (centres undefined)	26%[38.3 µM]	3%	-7	8	10µM*	-4%
O=C(CCC1N=C2c3ccccc3N=C(SCc3ccc(Cl)cc3)N2C1=O)N1CCN(c2ccccc2)CC1 (centres undefined)	nt	nt	nt	-2	nt	nt
CCOC(=O)c1sc2nc(C(C)C)c3c(c2c1N)CCC3	-10%	1%	37	-6	?	nt
Cc1cc(/C=N/NC(=O)Cn2c3ccccc3c(=O)c3ccccc32)c(C)n1-c1ccc(Cl)cc1	-6%	-1%	-88*	10	?	nt
Cc1ccc(Cl)cc1NC(=O)Cn1c(=O)n(CCCS(=O)(=O)C2CCCCC2)c(=O)c2ccccc21	nt	nt	nt	-21	nt	nt
COc1cccc(Nc2nnc(SCc3cc([N+](=O)[O-])cc4c3OCOC4)s2)c1	20%[38.3 µM]	-9%	9	-2	-25%	-14%
COc1ccccc1-c1nnc2sc(-c3cnccn3)nn12	8%[38.3 µM]	-4%	-20	12	25µM*	-8%
Oc1ccc2ccccc2c1Cc1c(O)ccc2ccccc12	-5%	-16%[11.4 µM]	nt	nt	-10%	-27%[11.4 µM]
COc1ccc(N=Nc2nc3cc(Br)c(Br)cc3n2C)c(OC)c1	37%	-23%	-16	5	7.9µM*	nt
COc1cccc(OC)c1-c1nn2c(-c3ccco3)nnc2s1	-18%[38.3 µM]	-7%	?	-2	16µM*	-16%
Cc1ccc(S(=O)(=O)NNc2ccccc2)c(C)c1	6%	?	?	nt	8.9µM*	nt
Cc1cc(C(F)(F)F)c(C#N)c(SCC(=O)Nc2nc3ccccc3s2)n1	-7%	1%	24	4	-22%	nt
CCC(Oc1ccccc1)C(=O)Nc1nnc(C)s1 (centres undefined)	-4%[38.3 µM]	-1%	-117*	-5	-4%	-1%
Nc1ccc(C(=O)OCc2nc3ccccc3s2)cc1	6%	nt	nt	nt	nt	nt
COc1cc2c(cc1NC(=O)C(C)OC(=O)C1CC(=O)N(Cc3ccco3)C1)oc1ccccc12 (centres undefined)	40%[38.3 µM]	5%	38	13	28µM*	0%
COCCN1C(=O)c2ccccc2C(C(=O)N2CCN(c3ccccn3)CC2)C1c1ccc(F)cc1 (centres undefined)	5%	-1%	-100*	6	-23%	nt
COc1cccc(Cn2cnc3c2c(=O)n(C)c(=O)n3C)c1	nt	nt	nt	0	nt	nt
CC(=O)Nc1sc(/C(C#N)=C/c2ccc(Cl)c(Cl)c2)nc1-c1ccc(C)cc1	13µM*	4%	?	nt	-27%	nt
CCC(Oc1ccccc1)C(=O)N1CCN(c2ccccn2)CC1 (centres undefined)	11%[38.3 µM]	-7%	-132*	-6	-17%	-4%
N#Cc1c(-n2ncnc2-c2ccccc2Cl)sc2c1CCCCC2	nt	nt	nt	-7	nt	nt
N=C(N)C(N=Nc1ccccc1)C(=N)N (centres undefined)	4%	-3%[11.4 µM]	nt	nt	-8%	5%[11.4 µM]
CN(C)c1ccc(-c2nc3ccccn3c2Nc2ccc3c(c2)OCCO3)cc1	nt	nt	nt	-3	nt	nt
CCOC(=O)CC1C(=O)NCCN1S(=O)(=O)c1cc(Cl)c(Cl)cc1Cl (centres undefined)	-7%[38.3 µM]	2%	-98*	-7	2%	5%
O=C(NC(=S)Nc1ccc(N2CCOCC2)cc1)c1ccccc1	11%	nt	nt	nt	nt	nt
COC1=C(OC)C(=O)c2ccccc2C1=O	12%	-3%	nt	13	?	-6%
SMILES	IMPase Li inh	12-hLO inh	PNC assembly inh	IMPase inh	HPGD block	15-hLO-2 inh
O=C(Nc1nncs1)c1ccc(S(=O)(=O)c2ccccc2)cc1	19%[38.3 µM]	2%	-117*	-1	-12%	-5%
O=C1CSC(c2cccnc2)N1c1ccc(F)cc1 (centres undefined)	-5%[38.3 µM]	0%	21	4	-1%	3%
COc1cccc(-c2noc(Cn3nc(C)c([N+](=O)[O-])c3C)n2)c1	7%[38.3 µM]	-18%	13	2	25µM*	-10%
C=CCNC(=O)c1c(Cl)cccc1Cl	2%	-1%	-4	10	?	nt
O=S1(=O)CCC(NC(=S)NC2CCS(=O)(=O)C2)C1 (centres undefined)	-3%	-3%	48	nt	-9%	nt
CN1/C(=C\C(=O)c2cncc(Br)c2)C(C)(C)c2ccccc21	12%	-7%	-84*	nt	-11%	nt
COc1cccc(NC(=O)C2CCN(S(=O)(=O)c3c(C)noc3C)CC2)c1	nt	nt	nt	4	nt	nt
N#Cc1c(N)sc(=S)c2c1CCCCC2	10%	-7%	44	0	16µM*	-29%
O=C1S/C(=C\c2ccc(N3CCOCC3)o2)C(=O)N1Cc1ccc(F)cc1	13%[38.3 µM]	-18%	45	-2	?	5µM*
Cc1ccc(C(=O)c2c(C)oc3c2C(=O)C(=O)c2ccccc2-3)cc1	16%[38.3 µM]	?	?	14	20µM*	25µM*
COCCNC(=O)CN(C(=O)Cn1nnc2ccccc21)c1ccc(C)c(F)c1	14%	1%	-119*	-5	-1%	nt
Cc1ccc(C2C(C(=O)c3sc(C)nc3C)=C(O)C(=O)N2CCN(C)C)o1 (centres undefined)	6%	1%	44	3	-23%	0%
Cc1ccc(-n2nc3c(n2)/C(=N/O)CC/C3=N\O)cc1	10%	-8%	-100*	2	-19%	nt
O=C(Nc1nc2ccc(F)cc2s1)c1cccs1	-1%	nt	nt	nt	nt	nt
CCOC(=O)[C@]1(CC(=O)O)CCCC1=O	-3%	6%[11.4 µM]	nt	nt	-9%	4%[11.4 µM]
COc1ccc(-c2nc3cc(NC(=O)c4ccc(C)cc4)ccc3o2)cc1Cl	nt	nt	nt	-1	nt	nt
COc1cccc(C(=O)NC(=S)Nc2ccc(N3CCCC3)cc2)c1	3%[38.3 µM]	16µM*	-20	-1	-22%	13µM*
CN1CCN(C(c2cccnc2)c2ccc3cccnc3c2O)CC1 (centres undefined)	55%[38.3 µM]	1.6µM*	?	11	-29%	73%
CCn1c(=N)c(C(=O)NC2CCCCC2)cc2c(=O)n3cc(C)ccc3nc21	nt	nt	nt	0	nt	nt
CN(C)c1ccc(-c2cncnc2NCCN2CCOCC2)cc1	19%	nt	nt	nt	nt	-22%
Cc1noc(C)c1S(=O)(=O)N1CCN(C(c2ccccc2)c2ccc(Cl)cc2)CC1 (centres undefined)	18%[38.3 µM]	-4%	-90*	0	-8%	6%
Cn1c(=O)c2c(nc(CN3CCOCC3)n2CCN2CCOCC2)n(C)c1=O	14%[38.3 µM]	0%	?	6	-15%	2%
